Source: PubChem BioAssay (National Center for Advancing Translational Sciences (NCATS))
TDP1 cell CPT = DT40-hTDP1 cell growth loss with CPT. chicken DT40 Tdp1-/-;hTDP1 cells + 20 nM CPT, ATP luminescence, 48 h. Potency, µM (doses to about 46.2 µM), usual class: inhibitors. 12% of 420,000 active; note: nearly all actives have a fitted effect of over 55% in size
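Chicken DT40 Tdp1-/- cells stably complemented with human TDP1 were seeded at 400 cells/well in medium containing 20 nM camptothecin, exposed to pin-transferred compounds, and grown at 37 °C for at least 48 hr. Viability was read as ATP luminescence.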
IL1B secr inh = blocks inflammasome-driven IL-1 beta release. THP-1 LPS/ATP IL-1B secretion, AlphaLISA, 16 h; hits give low values. AID 743279. activity change, % at 57.5 µM. 4.7% of 360,000 active; in the data active = activity change below about -50%; inconclusive = mostly about -30% to -49%
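Secreted IL-1B measured by AlphaLISA bead assay after 16 h compound exposure of THP-1 cells; compounds (final up to 57.5 uM) added 1 h before LPS (250 ng/mL) and ATP (1.25 mM) stimulation; lower signal means less secretion.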
HT1080 IDH1KD tx = HT-1080 IDH1 knockdown cell toxicity (counter line); HT-1080 IDH1 knockdown viability, ATP luminescence, 48 h; Potency, µM (titrated, usually from 46.1 µM), usual class: cytotoxic; 2% of 360,000 active; AID 686971
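HT-1080-IDH1KD cells (IDH1 knocked down), 750/well in RPMI with 5% FBS, treated with compound 48 h at 37 degrees C. Viability by CellTiter-Glo luminescence, normalised to DMSO and no-cell wells; concentration-response curves classed.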
HT1080NT lethal = kills 2HG-producing HT-1080-NT fibrosarcoma cells; HT-1080-NT fibrosarcoma viability, CellTiter-Glo ATP luminescence, 48 h; Potency, µM (top dose mostly 46.1 µM), usual class: cytotoxic; 1.6% of 360,000 active; AID 686970;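 note: NT is the 2HG producing partner of a matched IDH1 knockdown line; nearly all actives have a fitted effect of over 55% in size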
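HT-1080-NT fibrosarcoma cells (2HG-overproducing), 750 cells/well in RPMI with 5% FBS, dosed after 2 h and incubated 48 h at 37C. CellTiter-Glo luminescence normalized to DMSO and no-cell wells; concentration-response curves fitted and classed.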
TDP1 cell noCPT = qHTS for Inhibitors of human tyrosyl-DNA phosphodiesterase 1 (TDP1): qHTS in cells in absence of CPT. Potency, µM (titrated, usually from 46.2 µM), hits mostly inhibitors. DT40 Tdp1-/- hTDP1 cells, no CPT, ATP luminescence, 48 h. AID 686978, 2013. 15% of 420,000 active; note: nearly all actives have a fitted effect of over 55% in size
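Readout: luminescence from CellTiter-Glo after 30 min in the dark at RT. Cells: DT40 Tdp1-/- with stable hTDP1, 400/well. Exposure: compounds alone, ≥48 hr, 37 °C.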
Numbers stand for hits; i = inactive; ? = inconclusive; nt = not tested or not shown; [ ] = remark or other dose. A selection: hits, their analogues and other compounds. The true share with any hit is near 19%. Unless noted, calls come from the whole dose curve; as a rule, active = well fitted curve in the direction sought with a large enough effect; inconclusive = small, poorly fitted or top-dose-only effect, or another doubt; inactive = no such curve, though single readings can be large; an effect the other way counts as inactive or inconclusive.

SMILES | TDP1 cell CPT | IL1B secr inh | HT1080 IDH1KD tx | HT1080NT lethal | TDP1 cell noCPT
CCCCN(C(=O)C1CC1)C1CCS(=O)(=O)C1 (configuration not stated) | i | i | i | i | i
CCCCc1ccc(-n2nnnc2SCC(=O)Nc2cc(OC)c([N+](=O)[O-])cc2C)cc1 | ? | i | i | i | 18µM
Cc1ccccc1-c1cccc([C@@H]2C[C@H]3[C@H](CON3C)CN2S(=O)(=O)c2ccccc2C)c1 | ? | i | i | i | 21µM
CCn1ccnc1[C@@H]1C[C@H]2CN(Cc3ccccc3OC)C(=O)[C@]23CCCN13 | i | i | i | i | i
CSc1ccc(Cl)c(C(=O)OCC(=O)N(C)CCC#N)c1 | i | i | i | i | i
CCNC(=S)NNC(=O)c1cc(-c2cccc(C)c2)nc2ccccc12 | 21µM | i | 6.3µM | ? | 7.3µM
CC(=O)NC(Cc1cccc(F)c1)C(=O)NC1CCN(C(=O)Nc2ccc(C)cc2)CC1 (configuration not stated) | i | i | i | i | i
CCOc1cc(C(=O)OCc2cc(=O)n3c(C)csc3n2)ccc1OC | ? | i | i | i | ?
CCCc1nc2c(C)cc(Br)cn2c1Cc1ccc(OC)cc1C | ? | i | ? | ? | 21µM
CNc1ccc(C=C2C=CC=C2)cc1 | 11µM | nt | nt | nt | ?
O=C1/C(=C/c2ccco2)CCC1C1CCCC1 (configuration not stated) | i | i | i | ? | i
Cc1ccc(S(=O)(=O)N2CCCCC2)cc1NC(=O)C1CCC1 | i | i | i | i | i
O=c1[nH]c(-c2ccco2)nc2sc3c(c12)CCCC3 | i | i | i | i | ?
CCOc1ccc(C(=O)NNC(=O)CCNC(=O)c2ccc(Br)cc2)cc1OC | i | i | i | i[9.24 µM] | i
Cc1cccc(N2CCN(C(=O)c3noc4c3COc3ccc(C)cc3-4)CC2C)c1 (configuration not stated) | ? | i | i | i | 23.1µM
Cc1c(Cl)cccc1NC(=S)N1CCCN(Cc2ccc(F)cc2)C1 | ? | -88 | ? | i | ?
CC(=O)/C(C#N)=C1\NC(=O)C(Cc2ccc(C)c(Cl)c2)S1 (configuration not stated) | 10µM | i | ? | i | 2.1µM
O=C(Cn1c(=O)n(Cc2nc(-c3ccccc3)no2)c(=O)c2cc3c(cc21)OCO3)Nc1cccc(C(F)(F)F)c1 | 13µM | nt | nt | nt | 9.2µM
COc1cccc(Nc2nnc(SCC(=O)Nc3sccc3C(N)=O)s2)c1 | 13µM | i | i | ? | 8.2µM
CCC1CCc2nc3sc(C(=O)Nc4ccc(C)cc4)c(N)c3cc2C1 (configuration not stated) | 11.6µM | nt | nt | nt | 7.31µM
Cc1cccc2sc(N(CCN(C)C)C(=O)C3CCN(S(=O)(=O)c4cccs4)CC3)nc12 | ? | -61.2 | i | i | 18.4µM
O=[N+]([O-])c1cccc(-c2ccc(C(=S)N3CCN(c4ccc(F)cc4)CC3)o2)c1 | i | i | i | i | i
CCOC(=O)N1CCN(S(=O)(=O)c2ccc(C(=O)N(CCCN(C)C)c3nc4ccc(OC)cc4s3)cc2)CC1 | ? | ? | i | i | ?
CCN(CC)CCNC(=O)CN1C(=O)CSc2ccc(S(=O)(=O)N3CCOCC3)cc21 | i | i | i | i | i
Cc1ccc(NC(=O)c2c3c(nc4ccccc24)CCC3)cc1 | i | i | i | i | i
SMILES | TDP1 cell CPT | IL1B secr inh | HT1080 IDH1KD tx | HT1080NT lethal | TDP1 cell noCPT
CCc1ccc2nc(N(CCCN(C)C)C(=O)c3ccc(S(=O)(=O)N4CCc5ccccc5C4)cc3)sc2c1 | 5.2µM | -84 | 13µM | ? | 5.2µM
CCOC(=O)c1c(CSc2ccc(C)cc2)oc2ccc(O)cc12 | ? | i | ? | ? | ?
COc1ccc(NC2=Nc3ccccc3N3C2=Nc2c(c(C)nn2-c2ccc(C)cc2)C3c2cccnc2)cc1 (configuration not stated) | 20.6µM | i | i | i | ?
Cc1ccc(S(=O)(=O)CCC(=O)N(CCCN2CCOCC2)c2nc3ccccc3s2)cc1 | 2.3µM | -72 | i | i | 2.9µM
O=C(O)CCn1ccc2cc(S(=O)(=O)N3CCCCCC3)ccc21 | i | i | i | i | i
Cc1c(Cl)cccc1-c1ccc(C(=O)Nc2ccc(F)cc2)o1 | 11.6µM | nt | nt | nt | 9.2µM
